Sampled rows, rich in hits. Any-hit rate of the full collection: about 7.9%.
SW480 rerep – DNA re-replication induction in SW480 cells. SW480 DNA re-replication, Hoechst DNA content imaging, 48 h. Potency, µM (titrated, usually from 46.1 µM), most hits filed as activators. 340,000 compounds, 1.8% hits. AID 624297; note: nearly all actives have a fitted effect of over 55% in size
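DNA re-replication was detected as more nuclei of elevated Hoechst intensity after 48 hr exposure to compound (23 nL pinned per well of 250 cells).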
KB-V1 cytotox – kills drug-selected multidrug resistant KB-V1 cells | KB-V1 MDR cells viability, CellTiter-Glo, 72 h | 400,000 compounds, 3.4% hits | Potency, µM (titrated, usually from 46.1 µM), hits mostly cytotoxic | AID 1347076; note: nearly all actives have a fitted effect of over 60% in size
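KB-V1, DMEM (no phenol red) + 10% FBS; cpd pin-transferred, titration series; 72 h, 37 degrees C; CellTiter-Glo, luminescence. Data normalized, curve-fit.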
HT1080NT lethal – kills 2HG-producing HT-1080-NT fibrosarcoma cells; HT-1080-NT fibrosarcoma viability, CellTiter-Glo ATP luminescence, 48 h; Potency, µM (doses to about 46.1 µM), most hits filed as cytotoxic; 360,000 compounds, 1.6% hits; AID 686970;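 note: NT is the 2HG producing partner of a matched IDH1 knockdown line; nearly all actives have a fitted effect of over 55% in size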
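Fibrosarcoma NT cells, 750 per well in 5% FBS RPMI, were exposed to compound for 48 hours. Viability: CellTiter-Glo luminescence.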
KB-3-1 tox – KB-3-1 parental cell cytotoxicity. KB-3-1 viability, CellTiter-Glo ATP luminescence, 72 h. Potency, µM (doses to about 46.1 µM), usual class: cytotoxic. 400,000 compounds, 1.4% hits. AID 1347075; note: nearly all actives have a fitted effect of over 60% in size
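Screening of KB-3-1 cells (DMEM, 10% FBS, phenol-red free) ran from lowest to highest compound concentration; after 72 h at 37 °C viability was read luminescently and curves fitted.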
HT1080 IDH1KD tx – HT-1080 IDH1 knockdown cell toxicity (counter line); HT-1080 IDH1 knockdown viability, ATP luminescence, 48 h; Potency, µM (highest dose often 46.1 µM), usual class: cytotoxic; 360,000 compounds, 2% hits
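Using the IDH1-knockdown HT-1080 line run in the same batch and compound series as the NT line, viability after 48 h at 37 °C was determined by CellTiter-Glo luminescence and expressed as % activity.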
MCF10A rerep – inducers of DNA re-replication in MCF 10A breast cells; Potency, µM (top dose mostly 46.1 µM), hits mostly activators; 350,000 compounds, 2.9% hits; AID 624296; MCF 10A DNA re-replication, Hoechst nuclear intensity, 48 h; note: nearly all actives have a fitted effect of over 50% in size
A number is an active result; - = inactive; ? = inconclusive; . = no result given; ! = not active in a repeat; [ ] = another dose, or the depositor's remark. Calls come from the whole dose curve; as a rule, active = well fitted curve in the direction sought with a large enough effect; inconclusive = small, poorly fitted or top-dose-only effect, or another doubt; inactive = no such curve, though single readings can be large; an effect the other way counts as inactive or inconclusive.

SMILES | SW480 rerep | KB-V1 cytotox | HT1080NT lethal | KB-3-1 tox | HT1080 IDH1KD tx | MCF10A rerep
CCOC(=O)Oc1c(OC)cc(C(=O)O[C@@H]2C[C@@H]3CN4CCc5c([nH]c6cc(OC)ccc56)[C@H]4C[C@@H]3[C@H](C(=O)OC)[C@H]2OC)cc1OC | ? | ? | 15µM | ? | ? | ?
COc1ccc([C@H]2C[C@H](n3cc(-c4ccc(F)cc4)nn3)[C@@H](O)CN2Cc2cccs2)cc1 | . | - | - | - | - | .
Cc1ccc(C(=O)Nc2ccccc2N2CCCCC2)cc1[N+](=O)[O-] | ? | ? | - | ? | - | -
Cc1ccc(NC2C(=O)NC(=O)NC2=O)cc1 | - | - | - | - | - | -
CCc1ccc(NC(=O)CSc2ccc3nc(-c4ccc(OC)cc4)cn3n2)cc1 | . | - | . | - | . | .
Cc1ccc(Cn2cnc3ccccc32)cc1C | - | 20.6µM | - | 8.2µM | - | -
O=C(CN(c1cc(C(F)(F)F)ccc1Cl)S(=O)(=O)c1ccccc1)NCCc1ccccc1 | . | - | . | - | . | .
Cc1cc(C)c2c(N)c(C(=O)Nc3ccccc3Br)sc2n1 | 18µM | - | - | - | - | 5.8µM
COc1ccccc1Cc1nc2ccccc2nc1SCC(=O)Nc1c(C)cccc1C | . | ? | . | - | . | .
CC(C)=CCc1c2c(c3occ(-c4ccc(O)cc4)c(=O)c3c1O)C=CC(C)(C)O2 | - | ? | ? | ? | ? | ?
Cc1cc2nc3c(=O)n(C)c(=O)n(C)c3nc2cc1N=CN(C)C | . | ? | . | - | . | .
Cc1ccc(CNC(=O)CN(C)S(=O)(=O)c2ccc(Br)s2)cc1 | . | - | . | - | . | .
Cc1cccc2c1NC(=O)C21N2CCCC2C(C(=O)c2ccc3ccccc3c2)C12C(=O)Nc1ccccc12 (stereo not given) | ? | - | - | ? | - | ?
CCCS(=O)(=O)c1nc(S(=O)(=O)c2ccc(C)cc2)c(N(C)Cc2ccccc2)s1 | . | - | . | - | . | .
Cc1ccc(C)c(N2CCN(C(=O)CCc3nc(-c4ccc(Br)cc4)no3)CC2)c1 | - | - | - | - | - | -
Cc1ccc(CCNC(=O)c2cc3sccc3n2Cc2ccc(C)cc2)cc1 | . | - | . | - | . | .
NC(=O)C1CCN(C(=O)Nc2ccccc2)CC1 | - | . | . | . | . | -
COc1ccc(-c2cc(C(F)(F)F)nc(N3CCCCCC3)n2)cc1 | - | - | - | - | - | 23µM
CN(C(=O)COC(=O)/C=C/c1cccc([N+](=O)[O-])c1)C1CCS(=O)(=O)C1 (stereo not given) | - | - | 23µM | ? | 16µM | -
CCn1nc(C)cc1C(=O)N1CCCC(C(=O)c2ccc3ccccc3c2)C1 (stereo not given) | - | - | - | - | - | ?
COc1ccccc1N1CCN(C(=O)c2cn(Cc3ccccc3)nc2-c2cccnc2)CC1 | - | ? | - | - | - | -
COc1ccc(NC(=O)Cn2ncc3c4ccccc4n(Cc4ccccc4)c3c2=O)cc1OC | . | - | . | - | . | .
CC(Nc1nc(-c2ccc(F)cc2)cs1)c1nc2cc(Cl)c(N3CCCCC3)cc2n1CCCO (stereo not given) | ? | ? | - | ? | ? | 21µM
O=C(OCC(=O)N1CCN(C(=O)c2ccco2)CC1)c1cc(-c2cccc(Br)c2)nc2ccccc12 | - | 16µM | - | - | - | ?
COc1ccccc1CCc1nnc(CCC(=O)N(C)Cc2cccc3ncccc23)o1 | - | 8.2µM | - | - | - | ?
SMILES | SW480 rerep | KB-V1 cytotox | HT1080NT lethal | KB-3-1 tox | HT1080 IDH1KD tx | MCF10A rerep
COc1ccc(/C=C2\C(=O)NCC(=O)N2Cc2ccccc2)cc1 | 16.4µM | ? | ? | ? | ? | ?
O=C(COc1ccc(Cl)cc1)Nc1ccc(N2CCN(C(=O)c3ccco3)CC2)cc1 | - | 13µM | ? | ? | - | ?
COc1ccc(NC(C)C(=O)Nc2ccc(C(C)(C)C)cc2)cc1Cl (stereo not given) | - | - | ? | - | ? | 16µM
CCc1cc(SC#N)cc(CC)c1NC(=O)CCl | 23µM | ? | ? | 21µM | 21µM | 16µM
Cc1ccc(S(=O)(=O)Nc2cc(C)cc(CCNC=O)c2C)cc1 | - | 18µM | - | - | - | -
O=C(C(=O)N1CCN(c2ccccc2)CC1)c1ccco1 | . | - | - | - | - | .
COC(=O)C1=CN(c2ccc3c(c2)OCO3)C(N)=C(C#N)C1c1ccccc1 (stereo not given) | . | 2.91µM | 18.4µM | 7.31µM | 11.6µM | .
CCc1ccc(OCC(=O)Nc2cc(S(=O)(=O)CC)ccc2O)cc1 | - | 16µM | - | - | - | -
COc1ccc(C(=O)c2sc(Nc3ccccc3)nc2C)cc1 | - | - | - | - | ? | ?
C#CCOCCOCCOCCNc1nc(N2CCN(C(=O)CCCCCCCCCCNC(=O)Cn3cc(C[C@@H](C)O)nn3)CC2)nc(N2CCN(C(=O)CCCCCCCCCCNC(=O)[C@H](CO)n3cc(CCCSC)nn3)CC2)n1 | - | ? | - | - | ? | 6.5µM
O=C(CSc1ccc2c(c1)OCCO2)NCCc1ccc(Cl)cc1Cl | - | 18µM | - | - | - | -
CCOC(=O)c1ccccc1NC(=O)CN(c1ccccc1OC)S(=O)(=O)c1ccc(C)cc1 | . | - | . | - | . | .
CCCn1c(CN(C)Cc2ccccc2)nc2c1c(=O)n(C)c(=O)n2C | - | ? | - | - | - | -
COc1ccc2c(CN(C)c3ccccc3)cc(=O)oc2c1 | - | 18µM | - | - | - | -
CCc1nc2c(OCC(=O)c3ccc(Cl)cc3Cl)cccn2c1N(C)C(=O)COc1ccccc1 | . | - | ? | - | ? | .
O=C(Nc1ccc(OC(F)(F)F)cc1)C(NS(=O)(=O)c1cccc2nsnc12)c1ccccc1 (stereo not given) | . | ? | . | - | . | .
Cc1ccc(CN2CC34C=CC(O3)C(C(=O)NCc3ccco3)C4C2=O)cc1 (stereo not given) | - | 18.4µM | - | - | - | -
CS(=O)(=O)c1ccccc1NC(=O)COc1ccccc1C(=O)Nc1ccccc1 | . | . | - | . | - | .
COCCNC(=O)c1ccc(-c2ccc(OC)cc2C)c2ccoc12 | . | - | - | - | - | .
CN(C(=O)Nc1cn(C)c(=O)c2ccccc12)c1ccccc1 | . | ? | . | - | . | .
COCCn1c(C)cc(C(=O)COC(=O)c2[nH]c(C)c(C(C)=O)c2C)c1C | - | 4.11µM | - | ? | ? | -
Cc1ccc(NC(=O)N2N=C(c3ccc(F)cc3)CC2c2ccc(F)cc2)cc1 (stereo not given) | 5.2µM | 23µM | - | - | - | -
COc1ccc(-c2c(C(=O)c3ccccc3)[nH]c(N)c2C(=O)NC2CC2)cc1OC | . | - | - | ? | - | .
COc1ccc(CCNC(=O)C2CCN(C(=O)c3ccc(F)cc3)CC2)cc1 | ? | - | - | - | - | 0.65µM
COc1ccc(-c2ccc3oc(-c4ccc(OC)cc4)c(-c4ccc(OC)cc4)c3c2)cc1 | - | - | - | - | - | -
CCS(=O)(=O)N1CC(=O)N(c2cc(C)ccc2C)C(C)(C(=O)NC2CCCCC2)C1 (stereo not given) | . | - | . | - | . | .
N=c1c(C(=O)NCC2CCCO2)cc2c(=O)n3ccccc3nc2n1Cc1cccnc1 (stereo not given) | 10µM | - | - | - | - | 13µM
COc1ccccc1C(C[N+](=O)[O-])c1c(N)n(C)c(=O)n(C)c1=O (stereo not given) | ? | 7.3µM | ? | ? | ? | ?

Assay outcomes from PubChem.
